Among all 310,000 compounds or so, about 14,000 (4.5%) showed an effect of 50% or more. Effects have a minus sign here. The sample holds strong results, similar compounds and a random draw of the others, so the mix is not that of the screen.
target: human ether-à-go-go-related gene (hERG) potassium channel (human, UniProt Q12809); experiment: primary screen, population patch clamp on CHO cells stably expressing hERG; higher = less effect of the substance
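Also: peak tail current of the secondary pulse compared with the same well before compound.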

Chain of human ether-à-go-go-related gene (hERG) potassium channel (Q12809 whole entry, looked up): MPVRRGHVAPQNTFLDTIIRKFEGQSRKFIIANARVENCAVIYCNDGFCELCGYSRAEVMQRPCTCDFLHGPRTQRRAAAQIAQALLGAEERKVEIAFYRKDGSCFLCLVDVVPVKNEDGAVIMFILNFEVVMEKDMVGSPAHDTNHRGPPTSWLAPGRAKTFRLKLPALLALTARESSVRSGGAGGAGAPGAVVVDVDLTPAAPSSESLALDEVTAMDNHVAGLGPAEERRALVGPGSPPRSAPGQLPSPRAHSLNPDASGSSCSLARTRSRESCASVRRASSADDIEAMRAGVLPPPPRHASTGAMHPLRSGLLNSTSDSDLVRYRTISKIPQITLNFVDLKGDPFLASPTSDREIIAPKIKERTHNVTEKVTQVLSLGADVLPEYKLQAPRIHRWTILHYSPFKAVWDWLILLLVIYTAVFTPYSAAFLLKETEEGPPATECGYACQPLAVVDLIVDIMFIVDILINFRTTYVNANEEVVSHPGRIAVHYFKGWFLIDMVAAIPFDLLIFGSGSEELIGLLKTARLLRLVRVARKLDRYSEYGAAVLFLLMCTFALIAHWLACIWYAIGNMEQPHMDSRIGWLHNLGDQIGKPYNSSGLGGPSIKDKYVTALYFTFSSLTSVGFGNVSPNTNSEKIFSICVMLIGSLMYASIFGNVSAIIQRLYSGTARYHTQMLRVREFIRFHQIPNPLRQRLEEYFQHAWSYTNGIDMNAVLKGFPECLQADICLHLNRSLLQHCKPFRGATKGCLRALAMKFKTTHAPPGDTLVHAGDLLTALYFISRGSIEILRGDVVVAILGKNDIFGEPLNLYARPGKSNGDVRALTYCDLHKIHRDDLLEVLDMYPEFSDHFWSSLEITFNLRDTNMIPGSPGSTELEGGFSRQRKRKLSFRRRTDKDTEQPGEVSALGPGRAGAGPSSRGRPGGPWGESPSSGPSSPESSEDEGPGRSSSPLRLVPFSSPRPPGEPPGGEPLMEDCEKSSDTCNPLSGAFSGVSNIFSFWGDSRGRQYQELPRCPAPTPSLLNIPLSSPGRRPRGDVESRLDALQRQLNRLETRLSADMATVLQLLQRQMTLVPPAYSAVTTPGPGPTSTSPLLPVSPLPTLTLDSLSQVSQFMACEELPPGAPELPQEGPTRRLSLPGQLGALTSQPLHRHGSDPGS

| SMILES | hERG current change (%, negative = inhibition) at 10uM |
| --- | --- |
| Cc1cc(C)n2nc(CC(=O)NC3CCCCCCC3)nc2n1 | -70.9% |
| CC1(C)C2CCC(C2)C1(C)NC(=O)C[N+](C)(C)C.[Cl-] (stereo not drawn) | 12.6% |
| CC(=O)Nc1sc2c(c1C(N)=O)CCCC2 | 22.8% |
| CCN(CC)C(=O)CSc1nnc(-c2cc(-c3ccc(Cl)cc3)nc3ccccc23)o1 | -3.85% |
| CNC(=O)c1nc(C)n(-c2ccc([N+](=O)[O-])cc2)n1 | -3.99% |
| COc1ccc2cc(C3CC(c4ccco4)=NN3S(=O)(=O)c3ccccc3)c(Cl)nc2c1 (stereo not drawn) | 4.38% |
| COc1ccc(N(CC(=O)N2CCN(Cc3ccc4c(c3)OCO4)CC2)S(C)(=O)=O)cc1OC | 9.47% |
| CCc1cccc(C)c1NC(=O)COC(=O)Cc1ccsc1 | 10.4% |
| CC1CCCCC1NC(=O)CN1CCC(NC(=O)c2ccc([N+](=O)[O-])cc2)CC1 (stereo not drawn) | 2.55% |
| CS(=O)(=O)c1ccccc1C(=O)Nc1cc2c(cc1C(=O)O)OCCCO2 | -57.3% |
| COc1ccc(NC(=O)CSc2nnc(Cc3cccn3C)n2-c2ccc(F)cc2)cc1 | -21.7% |
| COc1ccc(/C=N/Nc2nc3ccccc3[nH]2)cc1OC | -21.8% |
| COCCOC(=O)C1=C(C)OC(N)=C(C#N)C1c1ccc2c(c1)OCO2 (stereo not drawn) | -0.292% |
| O=C(CSc1nn(-c2ccc(F)cc2)c(=S)s1)NC(=O)NCc1ccco1 | 2.66% |
| COc1cccc(-c2cccc(NC(=O)C3CCN(C4CCC4)CC3)c2)c1 | -51.7% |
| Br.CN1CCc2cc(O)c(O)cc2C(c2ccccc2)C1 (stereo not drawn) | -13.6% |
| COC(=O)N/N=C\c1ccc(OC/C=C/c2ccccc2)c(OC)c1 | 6.04% |
| CN(CCCC(=O)NCc1ccco1)S(=O)(=O)c1ccccc1 | -5.89% |
| c1ccc(C(c2nnnn2Cc2cccs2)N2CCN(C3CCCC3)CC2)cc1 (stereo not drawn) | -46.3% |
| Cn1c(SCC(=O)NC2CC2)nnc1-c1cccc(NC(=O)c2ccccc2F)c1 | -3.11% |
| Cc1cc(C)c(OCC(=O)N/N=C/c2ccco2)c(C)c1 | -3.8% |
| CNc1ccc(C2(O)C(=O)c3ccccc3C2=O)cc1 | -66.1% |

| SMILES | hERG current change (%, negative = inhibition) at 10uM |
| --- | --- |
| COc1ccc(-n2nc(C(=O)NCC(=O)NCc3ccco3)c3ccccc3c2=O)c(OC)c1 | 11.3% |
| O=C(CCc1ccncc1)N1CCCC(Nc2ccc(F)cc2)C1 (stereo not drawn) | -13.9% |
| CCN(CC)CCCn1c(=S)[nH]c2ncccc2c1=O | -15.9% |
| OCC1(Cc2ccc(Cl)cc2)CCN(CCCc2ccccc2)CC1 | -83.9% |
| O=C(NCCCN1CCCC1=O)[C@H](CSCc1ccccc1)N1Cc2ccccc2C1=O | 1.78% |
| O=C(c1ccc2nc3ccccc3c(=O)n2c1)N1CCN(Cc2ccc3c(c2)OCO3)CC1 | -60.9% |
| CC1=C(C#N)C(c2ccccc2)C2=C(N1)c1ccccc1C2=O (stereo not drawn) | 1.22% |
| COc1ccc(NC(=O)O/N=C/c2ccccc2)cc1 | -2.52% |
| Cl.O=C(Nc1cccc(Cl)c1)NC1CCN(C2CCCCC2)C1 (stereo not drawn) | -56.6% |
| Cc1ccc(S(=O)(=O)N(CC(=O)NN=C2CCN(C)CC2)c2ccc(C(C)C)cc2)cc1 | -21.3% |
| CCOc1ccc(Nc2c3c(nc4ncnn24)CC(C)CC3)cc1 (stereo not drawn) | -53.9% |
| COc1ccc(C(=O)C2CCCN(Cc3ccc(C)s3)C2)cc1OC (stereo not drawn) | -71.6% |
| COc1cccc(C(=O)NC(=S)N2CCN(c3ccc(C(F)(F)F)cc3[N+](=O)[O-])CC2)c1 | 1.6% |
| COc1ccc(C(=O)N2CCN(c3ncccn3)CC2)cc1S(=O)(=O)N1CCOCC1 | 6.96% |
| Cc1cc(C)cc(-n2ccnc2SCC(=O)Nc2ccc3c(c2)OCCO3)c1 | -14.2% |
| Cc1cccc2c1N(C)C(=O)C2=O | 17.1% |
| CNS(=O)(=O)c1cccc2cccnc12 | 11.1% |
| Cc1c(NC(=O)/C(C#N)=C/c2c(Oc3ccccc3)nc3ccccn3c2=O)c(=O)n(-c2ccccc2)n1C | 5.93% |
| Cc1cc(C)n2cc(CSc3nnnn3C)nc2n1 | 2.06% |
| COC(=O)C1=CN(CCOC23CC4CC(CC(C4)C2)C3)C=C(C(=O)OC)C1c1ccsc1 | 10% |
| COc1ccccc1NC(=O)CCCCCN1C(=O)c2cccc([N+](=O)[O-])c2C1=O | -39.2% |
| COc1ccccc1CNC(=O)c1cc2c(s1)CS(=O)(=O)C2 | 10.3% |

| SMILES | hERG current change (%, negative = inhibition) at 10uM |
| --- | --- |
| CC(C)CCN1CCN(Cc2ccon2)CC1CCO (stereo not drawn) | 4.53% |
| CCN1CCN(CC(=O)c2c[nH]c3ccc(C)cc23)CC1 | -4.16% |
| CCc1nc(N[C@@H](Cc2c[nH]c3ccccc23)C(=O)O)c2oc3ccccc3c2n1 | 8.39% |
| Cc1cccc(NS(=O)(=O)c2ccc(C(=O)NCCCN3CCCC3=O)cc2)c1C | 4.04% |
| CCOC(=O)N1CCC(N2C(=O)c3ccccc3C2Nc2ccc(S(=O)(=O)N3CCOCC3)cc2)CC1 (stereo not drawn) | -16.7% |
| C#CCOCCOCCOCCNc1nc(N2CCN(C(=O)[C@H](Cc3ccc(O)cc3)n3cc([C@@H](N)C(C)CC)nn3)CC2)nc(N2CCN(C(=O)[C@H](CCCCN)n3cc([C@@H](N)CC(C)C)nn3)CC2)n1.Cl (stereo partly drawn) | 6.05% |
| COc1cc2nc(N(CCN(C)C)C(=O)c3ccc(S(=O)(=O)N(C)CC4CCCO4)cc3)sc2cc1OC.Cl (stereo not drawn) | -9.01% |
| Cc1ccc(C)c(NC(=S)N(CCc2ccncc2)C(C)C)c1 | -42.1% |
| O=C(O)c1cc(O)ccc1NC(=O)C1CCCO1 (stereo not drawn) | -0.924% |
| C=CCn1c(SCC(=O)C(C)(C)C)nnc1-c1cccs1 | -14.3% |
| CCOC(=O)c1c(CN(CC)CC)oc2ccc(OC)cc12 | -61.9% |
| COc1ccc(N2CCN(C3CC(=O)N(c4ccc5c(c4)OCCO5)C3=O)CC2)cc1 (stereo not drawn) | -2.06% |
| O=C(Nc1ccc(N2CCOCC2)c(Cl)c1)c1ccc(F)cc1 | -3.11% |
| OC(CN1C2=NCCN2c2ccccc21)c1ccc(Br)cc1 (stereo not drawn) | -71% |
| O=C(Nc1ccc2c(c1)OCO2)c1cc(-c2ccccc2Cl)on1 | 15.3% |
| Cn1cccc1/C=N\NC(=O)C1COc2ccc(C(C)(C)C)cc2O1 (stereo not drawn) | -3.42% |
| CC(C)(C)NC(=O)C(c1ccco1)N(C(=O)Cn1nnc(-c2ccc(F)cc2)n1)c1ccccc1 (stereo not drawn) | -17.5% |
| CN(C)CCCNC(=S)N(Cc1cccs1)Cc1cc2cc3c(cc2[nH]c1=O)OCCO3 | 6.79% |
| COc1ccc(CNC(=O)CCn2nc(C)c3c(C)n(-c4ccccc4)nc3c2=O)c(OC)c1 | 11.8% |
| CCOC(=O)/C(C#N)=N/Nc1c(S(=O)(=O)Cc2ccco2)csc1C(=O)OC | 11.4% |
| CCn1cc(CN2CCC(n3nccc3NC(=O)c3ccccc3OC)CC2)cn1 | -71.4% |
| Oc1cccc(-c2nc3c4c(ncn3n2)-c2ccccc2CC42CCCC2)c1 | -7.64% |

| SMILES | hERG current change (%, negative = inhibition) at 10uM |
| --- | --- |
| CC(C)[C@H](NC(=O)NCCc1ccc(Cl)cc1)C(=O)O | 5.9% |
| Cc1ccc(C(C(=O)NC2CCCCC2)N(C(=O)c2csnn2)C2CC2)cc1 (stereo not drawn) | -9.75% |
| CCn1cc(C(=O)NCCCN2CCCC(C)C2)c(=O)c2cc(S(=O)(=O)N(C)C3CCCCC3)ccc21 (stereo not drawn) | -80.1% |
| CC(C)(C)c1csc(NC(=O)c2cccs2)n1 | -16.3% |
| Cc1cc(N(C)Cc2ccccc2)nc2cc(O)ccc12 | -56.4% |
| Cc1ccc2nc(-c3ccccc3)cc(C(=O)NCCCn3ccnc3)c2c1 | -40.7% |
| C=Cn1ccnc1P(=S)(c1ccc(N(C)C)cc1)c1nccn1C=C | 3.93% |
| CSc1ncc(CN2CCCC(C(=O)c3ccccc3SC)C2)cn1 (stereo not drawn) | -65.1% |
| O=[N+]([O-])c1ccc(N2CCN(c3ccccc3O)CC2)c(Cl)c1 | 9.9% |
| O=C(CN1CCN(S(=O)(=O)c2ccc(Br)cc2)CC1)Nc1ccc2c(c1)OCO2 | -62.4% |
| CN(C)S(=O)(=O)N1CCC(Oc2ccc(C(=O)N3CCCCCCC3)cc2)CC1 | 10.9% |
| O=C([C@H](O)c1ccccc1)N1CCC[C@H]1CO | 8.33% |
| CCCCN(C(=O)c1ccc2ccccc2c1)c1c(N)n(CCCC)c(=O)[nH]c1=O | 8.11% |
| Cc1nc(CCNC(=O)COc2ccccc2)cs1 | 17.2% |
| COCCc1ncc(CN2CCCC(C(=O)Nc3cccc(-c4cccc(C)c4)c3)C2)cn1 (stereo not drawn) | -56.6% |
| NC(=O)c1cccnc1Nc1cccc(F)c1 | -4.36% |
| CCCCNC(=O)C1CCN(c2nc(C)cc(C)n2)CC1 | 17% |
| CCCCCCCC(=O)NNC(=O)c1ccc([N+](=O)[O-])cc1 | -20.6% |
| Cc1ccc(CCC(=O)Nc2ccc(Cl)cc2)o1 | 12.8% |
| CCOc1cc(OCC)nc(S(C)(=O)=O)n1 | -0.891% |
| Cc1ccc(OCc2cc(C(=O)NCc3cn4ccccc4n3)no2)cc1C | -38.7% |

Reference: paper PMC4336329 (PLoS ONE, 2015)
